Assay outcomes (PubChem)
The full list was thinned out, with hits kept by preference.
HT1080-NT tox – kills 2HG-producing HT-1080-NT fibrosarcoma cells. HT-1080-NT fibrosarcoma viability, CellTiter-Glo ATP luminescence, 48 h. Potency, µM (titrated, usually from 46.1 µM), inactives show at the top dose activity, negative = less viability, actives largely listed as cytotoxic. actives 1.6% (n = 360,000). AID 686970;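 note: NT is the 2HG producing partner of a matched IDH1 knockdown line; potency is the fitted concentration of half-maximal effect; 0% = DMSO-treated cells and -100% = media-only wells without cells; nearly all actives have a fitted effect of over 55% in size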
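Compounds were tested in concentration-response format on HT-1080-NT cells for 48 hours at 37 degrees C. Cell viability came from CellTiter-Glo luminescence; curves were classified by r2, response magnitude and activity.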
IL1B secr inh – inflammasome signaling inhibition, IL-1 beta readout; activity change, % at 57.5 µM; actives 4.7% (n = 360,000); THP-1 LPS/ATP IL-1B secretion, AlphaLISA, 16 h; stronger effect = lower value; AID 743279; in the data active = activity change below about -50%; inconclusive = mostly about -30% to -49%
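Secreted IL-1B measured by AlphaLISA bead assay after 16 h compound exposure of THP-1 cells; compounds (final up to 57.5 uM) added 1 h before LPS (250 ng/mL) and ATP (1.25 mM) stimulation; lower signal means less secretion.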
12-LOX inh – blocks human arachidonate 12S-lipoxygenase; P18054; purified 12hLO, xylenol orange hydroperoxide absorbance; Potency, µM (titrated, usually from 108 µM), for the others: top-dose activity change, negative = inhibition, usual class: inhibitors; actives 1.1% (n = 580,000); AID 1671190; note: potency is the fitted concentration of half-maximal effect
Target sequence (P18054 whole entry, looked up): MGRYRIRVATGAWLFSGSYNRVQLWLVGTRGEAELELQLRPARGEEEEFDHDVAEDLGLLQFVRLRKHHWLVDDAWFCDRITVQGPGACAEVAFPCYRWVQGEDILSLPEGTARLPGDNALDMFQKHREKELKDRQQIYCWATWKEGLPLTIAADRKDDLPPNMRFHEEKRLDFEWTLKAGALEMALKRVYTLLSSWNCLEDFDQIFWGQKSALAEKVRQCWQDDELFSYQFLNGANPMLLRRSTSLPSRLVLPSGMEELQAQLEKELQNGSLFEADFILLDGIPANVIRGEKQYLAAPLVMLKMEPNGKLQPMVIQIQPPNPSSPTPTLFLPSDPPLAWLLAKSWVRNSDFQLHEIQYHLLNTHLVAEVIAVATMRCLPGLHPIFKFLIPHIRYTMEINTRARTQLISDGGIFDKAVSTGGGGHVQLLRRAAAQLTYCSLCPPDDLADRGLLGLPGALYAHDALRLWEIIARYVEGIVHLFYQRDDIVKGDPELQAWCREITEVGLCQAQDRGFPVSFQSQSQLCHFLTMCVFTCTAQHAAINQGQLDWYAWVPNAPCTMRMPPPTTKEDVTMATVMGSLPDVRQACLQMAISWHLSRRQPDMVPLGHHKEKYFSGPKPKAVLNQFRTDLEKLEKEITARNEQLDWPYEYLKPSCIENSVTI
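Purified human 12hLO at 150 nM in 25 mM Hepes, 0.01% Triton X-100, pH 7.0, preincubated 15 min at room temperature with compound. Reaction started with 40 uM arachidonic acid, 30 min at room temperature. Hydroperoxide measured by Fe-xylenol orange, 573/405 nm absorbance ratio.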
HT1080 IDH1KD tx – toxicity to HT-1080 IDH1 knockdown cells (counter line); HT-1080 IDH1 knockdown viability, ATP luminescence, 48 h; Potency, µM (doses to about 46.1 µM), inactives show top-dose activity, negative = toxicity, actives largely listed as cytotoxic; actives 2% (n = 360,000); AID 686971;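 note: potency is the fitted concentration of half-maximal effect; 0% = DMSO wells and -100% = cell-free medium wells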
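Viability of IDH1-knockdown HT-1080 fibrosarcoma cells was assessed by CellTiter-Glo after 48 h at 37 °C with titrated compound; concentration-effect curves were classified by fit quality and response size.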
DT40 TDP1 no CPT – qHTS for Inhibitors of human tyrosyl-DNA phosphodiesterase 1 (TDP1): qHTS in cells in absence of CPT; DT40 Tdp1-/- hTDP1 cells, no CPT, ATP luminescence, 48 h; Potency, µM (doses to about 46.2 µM), without a hit: at the highest dose activity change, negative = growth inhibition, most hits filed as inhibitors; actives 15% (n = 420,000); AID 686978, 2013; note: potency is the fitted concentration of half-maximal effect; nearly all actives have a fitted effect of over 55% in size
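Growth of hTDP1-complemented DT40 Tdp1-knockout cells is measured by ATP luminescence after at least 48 hr compound exposure at 37 °C, with DMSO substituting for the 20 nM CPT used in the parallel screen.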
DT40 TDP1 CPT – DT40-hTDP1 cell growth loss with CPT; Potency, µM (series often up to 46.2 µM), for inactives: at the highest dose activity change, negative = growth inhibition, actives largely listed as inhibitors; chicken DT40 Tdp1-/-;hTDP1 cells + 20 nM CPT, ATP luminescence, 48 h; actives 12% (n = 420,000); note: potency is the fitted concentration of half-maximal effect; nearly all actives have a fitted effect of over 55% in size
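Chicken DT40 Tdp1-/- cells stably complemented with human TDP1 were seeded at 400 cells/well in medium containing 20 nM camptothecin, exposed to pin-transferred compounds, and grown at 37 °C for at least 48 hr. Viability was read as ATP luminescence.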
Active calls of the source: *; ? = inconclusive; · = no result shown; [ ] = remark or other dose. Unless noted, calls come from the whole dose curve; as a rule, active = well fitted curve in the direction sought with a large enough effect; inconclusive = small, poorly fitted or top-dose-only effect, or another doubt; inactive = no such curve, though single readings can be large; an effect the other way counts as inactive or inconclusive. Unless noted, % is set by controls: 0 for no effect and ±100 for the full control effect.

SMILES	HT1080-NT tox	IL1B secr inh	12-LOX inh	HT1080 IDH1KD tx	DT40 TDP1 no CPT	DT40 TDP1 CPT
O=C(CC1C(=O)N(C2CCCC2)c2nc3ccccc3n21)Nc1ccc2c(c1)OCO2 (stereo not drawn)	·	·	-17%	·	·	·
CCc1ccccc1Nc1nn2c(=O)c3ccc(C(=O)NCc4ccccn4)cc3nc2s1	0.26µM*	-14	-19%	0.029µM*	12µM*	?
CCOCCCNC(=O)Cn1cc2c(n1)-c1c(oc(C(=O)N3CCCC3)c1C)CC2	0%	18	?	-3%	?	?
O=C(Nc1ccc(O)c2c(=O)cc(-c3cccc(Cl)c3)oc12)c1ccc(F)cc1	1%	33	-19%	-9%	13µM*	?
Cc1ccc(/C=C2/SC(=S)N(CCC(=O)N3CCN(C)CC3)C2=O)cc1	-1%	-26	-8%	-18%	18µM*	?
CCc1cc2c(NCc3ccco3)ncnc2s1	-14%	-19	?	-19%	13µM*	18µM*
Cc1ccc(CNC(=O)c2cccc(-c3ccc(S(=O)(=O)N4CCCCC4)cc3)c2)cc1	·	·	-21%	·	·	·
CC(C)C[C@@H]1CC2=C(C(=O)OC(C)(C)O2)[C@H](CCc2ccccc2)O1	-24%	63	?	0%	?	?
CN1/C(=C\C(=S)NC(=O)c2ccc([N+](=O)[O-])cc2)C(C)(C)c2ccccc21	-2%	3	?	-1%	23µM*	16µM*
Cc1cc(C)c(C#N)c(=N)o1	-4%	0	?	0%	26µM*	21µM*
O=C(CN1C(=O)NC2(CCCCCCC2)C1=O)Nc1ccc(Cl)cc1	?	17	-25%	?	15µM*	13µM*
CS(=O)(=O)c1ccc(C(=O)NCC2(N3CCOCC3)CCCCC2)cc1	6%	-6	1%	1%	-15%	6%
c1ccc2c(C(c3nnnn3-c3ccc4c(c3)OCCO4)N3CCCCC3)ccnc2c1 (stereo not drawn)	-19%	?	-63%	-13%	?	?
Cc1nn(C)cc1NC(=O)c1c(Br)cnn1C	·	·	-13%	·	·	·
CC1CCCN(CCCNC(=O)c2cc3c(s2)-c2ccccc2OC3)C1 (stereo not drawn)	21µM*	-77*	-16%	?	?	?
C[C@H]1COC(=O)[C@H](Cc2ccc(F)cc2)C/C=C\C[C@H](CC(=O)N(CCO)Cc2ccccc2)C(=O)N1	10%	-1	-4%	17%	?	?
CNC(=O)[C@H]1C[C@H](Oc2ccccc2)CN1C(=O)Cn1ccnc1	·	·	16%	·	·	·
Cn1nccc1C(=O)N1CCCC(C(=O)c2cccc3ccccc23)C1 (stereo not drawn)	?	-14	-7%	-10%	23µM*	?
CCOc1cc(C(=O)O)ccc1OCc1ccccc1	·	·	-25%	·	·	·
COc1cc2c(NC3CCN(C)CC3)nc(N3CCCN(C)CC3)nc2cc1OCCCCCCN(C)C	·	·	·	·	?	16µM*
CCN(CC)C(=O)c1ccc2c(=O)n(Cc3ccc4c(c3)OCO4)c(=S)[nH]c2c1	-1%	-8	-1%	-2%	21µM*	15µM*
Cc1oc2cc(OCC(=O)NC3CC3)ccc2c(=O)c1-c1ccc(Cl)cc1	·	·	-5%	·	·	·
Cc1nc(-c2ccccc2)sc1C(=O)Nc1ccc2[nH]c(=O)[nH]c2c1	·	·	-53%	·	·	·
O=C(CC[C@H]1NC(=O)c2ccccc2NC1=O)NCCc1ccncc1	·	·	51%	·	·	·
COc1cc(OCC(=O)NC(C)C)cc2c1C(=O)O[C@@H](C)CCCC(=O)CCCCC2	-6%	-11	0%	?	21µM*	?
CCCCN1C=CC(=C2C(=O)c3ccccc3C2=O)C=C1	16µM*	-23	-5%	23µM*	?	?
COCCNC(=S)N/N=C/c1c2ccccc2cc2ccccc12	-17%	22	40µM*	-16%	4.1µM*	3.7µM*
CCN(Cc1ccccc1)C(=O)CSc1nc(C2CC2)nc2ccccc12	·	·	8%	·	·	·
